Results filed as inconclusive are left out. Entries that show only a call come without a potency. Values without a mark were called inactive. Activity calls are given as the source filed them. Unless noted, calls come from the whole dose curve; as a rule, active = well fitted curve in the direction sought with a large enough effect; inconclusive = small, poorly fitted or top-dose-only effect, or another doubt; inactive = no such curve, though single readings can be large; an effect the other way counts as inactive or inconclusive.
Assays:
[1] = biological target: Calcium and integrin-binding protein 1 (Homo sapiens) (UniProt Q99828); experiment: Primary qHTS for Identification of Calcium Integrin Binding Protein 1 (CIB1) Competitor (AID 1508620);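 note: GST tagged CIB1 binding a fluorescein labelled alphaIIb integrin peptide tracer; top concentration of the series differs between compounds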
Sequence of Calcium and integrin-binding protein 1 (Homo sapiens) (Q99828 whole entry, looked up): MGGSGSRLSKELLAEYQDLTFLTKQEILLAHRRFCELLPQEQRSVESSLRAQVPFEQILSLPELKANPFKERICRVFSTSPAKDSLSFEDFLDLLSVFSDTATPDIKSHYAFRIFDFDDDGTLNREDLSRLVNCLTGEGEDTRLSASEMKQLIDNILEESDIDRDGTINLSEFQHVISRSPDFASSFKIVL
Method in brief: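 CIB1-GST (1 uM final) and compound incubated 15 min at room temperature before adding FITC-alphaIIb peptide tracer (100 nM final). Competition for binding read by fluorescence polarization (ex 480, em 540) after another 15 min at room temperature.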

[2] = Primary qHTS for inhibitors of nuclear receptor binding SET domain protein 2 (NSD2) in an isogenic RCH-ACV NSD2 p.E1099K mutant (9B) (AID 1645876); note: nearly all actives have a fitted effect of over 70% in size; note: potency is the fitted concentration of half-maximal effect
[3] = biological target: Cytochrome P450 2C9 (Homo sapiens) (UniProt P11712); experiment: Cytochrome P450 family 2 subfamily C member 9 (CYP2C9) small molecule antagonists: luciferase biochemical (cell-free) qHTS assay (AID 1645842; active = well fitted curve in the direction sought with a large enough effect in the repeat runs; an effect the other way counts as inactive or inconclusive; note: nearly all actives have a fitted effect of over 55% in size; note: potency is the fitted concentration of half-maximal effect)
Sequence of Cytochrome P450 2C9 (Homo sapiens) (P11712 whole entry, looked up): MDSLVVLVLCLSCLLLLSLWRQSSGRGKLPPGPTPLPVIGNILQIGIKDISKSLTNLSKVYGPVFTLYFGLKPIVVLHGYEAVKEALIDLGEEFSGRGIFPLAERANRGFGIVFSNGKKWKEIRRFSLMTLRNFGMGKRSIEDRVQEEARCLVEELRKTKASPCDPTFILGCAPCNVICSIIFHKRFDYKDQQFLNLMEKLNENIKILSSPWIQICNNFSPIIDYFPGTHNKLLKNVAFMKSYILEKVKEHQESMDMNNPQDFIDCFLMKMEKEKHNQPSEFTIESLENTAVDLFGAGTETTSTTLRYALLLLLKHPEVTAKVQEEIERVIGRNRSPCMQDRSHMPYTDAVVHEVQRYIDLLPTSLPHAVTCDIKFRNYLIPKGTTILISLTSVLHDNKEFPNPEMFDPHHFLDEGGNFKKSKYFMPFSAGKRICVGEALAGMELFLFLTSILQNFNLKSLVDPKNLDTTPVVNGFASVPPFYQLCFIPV
Method in brief: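 P450-Glo CYP2C9 system: proluciferin substrate with enzyme in mix containing 0.4% BSA, 10 min at room temperature, then NADPH regeneration solution added and incubated 1 h at 37C. Detection reagent stopped reaction; luminescence read after 20 min as RLU.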

[4] = biological target: Cytochrome P450 2D6 (Homo sapiens) (UniProt P10635); experiment: Cytochrome P450 family 2 subfamily D member 6 (CYP2D6) small molecule antagonists: luciferase biochemical (cell-free) qHTS assay (AID 1645840; active = well fitted curve in the direction sought with a large enough effect in the repeat runs; an effect the other way counts as inactive or inconclusive; note: nearly all actives have a fitted effect of over 55% in size; note: potency is the fitted concentration of half-maximal effect)
Sequence of Cytochrome P450 2D6 (Homo sapiens) (P10635 whole entry, looked up): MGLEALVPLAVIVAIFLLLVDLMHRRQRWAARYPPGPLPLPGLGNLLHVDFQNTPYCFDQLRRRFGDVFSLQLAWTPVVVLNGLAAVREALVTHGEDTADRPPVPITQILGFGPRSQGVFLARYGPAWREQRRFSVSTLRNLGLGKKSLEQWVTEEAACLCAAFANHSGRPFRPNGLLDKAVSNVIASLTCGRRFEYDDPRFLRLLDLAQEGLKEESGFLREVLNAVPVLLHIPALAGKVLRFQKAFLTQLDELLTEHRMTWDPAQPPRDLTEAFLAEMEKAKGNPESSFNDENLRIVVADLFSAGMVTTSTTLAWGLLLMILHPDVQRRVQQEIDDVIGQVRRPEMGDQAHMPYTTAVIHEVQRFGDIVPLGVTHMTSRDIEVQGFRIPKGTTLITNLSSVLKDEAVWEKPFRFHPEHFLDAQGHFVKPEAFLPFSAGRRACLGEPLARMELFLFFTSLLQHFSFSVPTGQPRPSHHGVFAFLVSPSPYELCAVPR
Method in brief: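 P450-Glo CYP2D6 system: proluciferin substrate converted by enzyme to luciferin, read by luminescence proportional to activity. Enzyme-substrate mix with compound 10 min at room temperature, then NADPH regeneration 1 h before detection reagent.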

[5] = Primary qHTS for small molecule stabilizers of the endoplasmic reticulum resident proteome: Secreted ER Calcium Modulated Protein (SERCaMP) assay (AID 1508630)
Method in brief: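 The SH-SY5Y reporter protocol was run at 3 concentrations up to 38.3 uM (primary) or 11 concentrations (follow-up): 16 h compound, 100 nM thapsigargin for 4 h, then extracellular luciferase luminescence.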

[6] = biological target: Papain (Carica papaya) (UniProt P00784); experiment: Primary qHTS assay for inhibitors of the protease papain (AID 1645873);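 note: papain turnover of Z-FR-AMC read as the AMC fluorescence gain over 10 min; series mostly up to about 50 µM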
Sequence of Papain (Carica papaya) (P00784 whole entry, looked up): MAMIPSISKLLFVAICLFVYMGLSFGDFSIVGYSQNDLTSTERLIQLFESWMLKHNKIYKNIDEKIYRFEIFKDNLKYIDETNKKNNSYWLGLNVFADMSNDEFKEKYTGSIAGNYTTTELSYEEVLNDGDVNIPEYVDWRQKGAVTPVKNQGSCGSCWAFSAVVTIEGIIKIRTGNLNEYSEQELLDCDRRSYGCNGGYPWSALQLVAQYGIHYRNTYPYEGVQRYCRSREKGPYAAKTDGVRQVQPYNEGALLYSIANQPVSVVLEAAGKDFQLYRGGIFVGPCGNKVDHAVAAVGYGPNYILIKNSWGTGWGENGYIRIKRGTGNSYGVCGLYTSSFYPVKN

## CCCN1CCO[C@H]2c3cc(O)ccc3OC[C@@H]21
[1]
  Potency: inactive
[2]
  Potency: inactive

## C[C@@]1(C(=O)O)CC[C@]2(C)CC[C@]3(C)C4=CC(=O)c5cc(O)c(O)cc5[C@]4(C)CC[C@@]3(C)[C@@H]2C1
[1]
  Potency: inactive
[2]
  Potency: inactive

## CC(CCc1ccc(O)cc1)O[C@@H]1O[C@H](CO[C@H]2OC[C@](O)(CO)[C@H]2O)[C@@H](O)[C@H](O)[C@H]1O (stereo not given in full)
[1]
  Potency: inactive
[2]
  Potency: inactive

## COC(=O)C1(C)CCC(O)C2(C)c3cc(O)c(C(C)C)cc3C(O)C(OC(C)=O)C12 (stereo not given)
[1]
  Potency: inactive
[2]
  Potency: inactive

## C[C@@H]1C(=O)O[C@H]2[C@H](O)[C@@]34[C@@H]5OC(=O)[C@@]3(O[C@@H]3OC(=O)[C@@H](O)[C@@]34[C@H](C(C)(C)C)[C@H]5O)[C@@]12O
[1]
  Potency: inactive
[2]
  Potency: inactive

## COC1CC(OC2CCC3(C)C(=CCC4C3CCC3(C)C(C(C)OC5OC(COC6OC(CO)C(O)C(O)C6O)C(O)C(O)C5O)CCC43O)C2)OC(C)C1OC1OC(C)C(O)C(OC)C1O (stereo not given)
[1]
  Potency: inactive
[2]
  outcome: inactive [at 9.23 µM]

## COC1CC(O[C@H]2CC[C@]3(C=O)C4CC[C@]5(C)[C@@H](C6=CC(=O)OC6)CC[C@]5(O)[C@@H]4CC[C@]3(O)C2)OC(C)C1O[C@@H]1O[C@H](CO)[C@@H](O)[C@H](O)[C@H]1O (stereo not given in full)
[1]
  Potency: inactive
[2]
  Potency: 54.1 nM (active)

## COC1=CC(=O)O[C@@H](/C=C/c2ccccc2)C1
[1]
  Potency: inactive
[2]
  Potency: inactive

## CCC1NC(=O)C2C(Cl)C(Cl)CN2C(=O)C(C(C)O)NC(=O)CC(c2ccccc2)NC(=O)C(CO)NC1=O (stereo not given)
[1]
  Potency: inactive
[2]
  Potency: inactive

## CCN1C[C@]2(COC(=O)c3ccccc3N3C(=O)C[C@H](C)C3=O)CC[C@H](OC)[C@@]34[C@@H]5C[C@H]6[C@H](OC)[C@@H]5[C@](O)(C[C@@H]6OC)[C@](O)([C@@H](OC)[C@H]23)[C@@H]14
[1]
  Potency: inactive
[2]
  Potency: inactive

## C=C1[C@@H]2CC[C@@]3(C)[C@H](c4ccoc4)OC(=O)C[C@]13O[C@H]1CC(=O)C(C)(C)[C@H](C(OC(C)=O)C(=O)OC)[C@]12C (stereo not given in full)
[1]
  Potency: inactive
[2]
  Potency: inactive

## CN[C@H]1[C@H](O)[C@H](O[C@@H]2[C@@H](O)[C@H](O[C@H]3O[C@H]([C@H](C)O)[C@@H](O)[C@H](O)[C@H]3N)[C@@H](N)C[C@H]2N)OC[C@@]1(C)O
[1]
  Potency: inactive
[2]
  Potency: inactive

## CO[C@@H]1[C@H](O)[C@@H](O[C@@H]2C[C@H]3CC[C@@H]4C(CC[C@]5(C)[C@@H](C6=CC(=O)OC6)CC[C@]45O)[C@@]3(C)[C@H](O)C2)O[C@H](C)[C@@H]1O[C@@H]1O[C@H](CO)[C@@H](O)[C@H](O)[C@H]1O (stereo not given in full)
[1]
  Potency: inactive
[2]
  Potency: 121 nM (active)

## C=C[C@H]1CN2CC[C@H]1C[C@@H]2[C@@H](O)c1ccnc2ccccc12
[1]
  Potency: inactive
[2]
  Potency: inactive

## CO[C@H]1[C@H](O)[C@H](O[C@H]2CC[C@]3(C)C4CC[C@]5(C)[C@H](C6=CC(=O)OC6)CC[C@]5(O)C4CC[C@@H]3C2)O[C@@H](C)[C@@H]1O (stereo not given in full)
[1]
  Potency: inactive
[2]
  Potency: 22.4 nM (active)

## O=C(O)c1ccnc2cc(C(OCCN3CCCCC3)c3ccccc3Cl)[nH]c12 (stereo not given)
[1]
  Potency: inactive
[2]
  Potency: inactive

## C[C@H]1C(=O)O[C@H]2[C@H](O)[C@]34C5OC(=O)[C@]3(O[C@@H]3OC(=O)[C@H](O)C34[C@H](C(C)(C)C)[C@H]5O)C12O (stereo not given in full)
[1]
  Potency: inactive
[2]
  Potency: inactive

## CC1=C2C(=O)C3[C@@H](CC=C4C[C@@H](O)CC[C@@]43C)[C@@H]2CC[C@]12O[C@@H]1C[C@H](C)CN[C@H]1[C@H]2C (stereo not given in full)
[1]
  Potency: inactive
[2]
  Potency: inactive

## CC(Cc1ccccc1)NC=O (stereo not given)
[3]
  Potency: inactive

## C[C@]12CC[C@H]3[C@@H]([C@H](O)CC4=CC(=O)CC[C@@]43C)[C@@H]1CC[C@@H]2O
[1]
  Potency: inactive
[2]
  Potency: inactive

## CC(C)(C)c1cc(O)ccc1O
[3]
  Potency: 12000 nM (active)

## CCC(C)(OC(C)=O)C(=O)O[C@H]1[C@H](OC(C)=O)C[C@@H]2[C@@](C)([C@@H]3C[C@H]4C=CO[C@H]4O3)[C@H](C)C[C@H](OC(C)=O)[C@@]2(COC(C)=O)[C@@]12CO2 (stereo not given in full)
[2]
  Potency: inactive

## COC(=O)C12C(=O)C(C)(O)C(=O)C1(C)C(C)=CC1C34CCC(OC3=O)C(C)(CO)C4CCC12C (stereo not given)
[2]
  Potency: inactive

## C/C=C(\C)C(=O)OC1C(C)OC(OC2C(C)OC(OC3CCC4(C)C(=CCC5C4CCC4(C)C(C(C)OC6OC(COC7OC(CO)C(O)C(O)C7O)C(O)C(O)C6O)CCC54O)C3)CC2OC)C(O)C1OC (stereo not given)
[1]
  Potency: inactive
[2]
  activity change, negative = viability loss: -3.12% [at 9.23 µM]

## C#CC(C)(O)CC (stereo not given)
[4]
  Potency: inactive
[3]
  Potency: inactive

## CN(N=O)c1cc(O)ccc1O
[5]
  outcome: inactive
[6]
  Potency: inactive

## O=C(NC(=O)c1c(F)cccc1F)Nc1ccc(Cl)c(Oc2ncc(C(F)(F)F)cc2Cl)c1
[4]
  Potency: 1510 nM (active)
[3]
  Potency: 1900 nM (active)

Reference: PubChem BioAssay (NCATS)
